Data taken from ChEMBL document CHEMBL4303097 (2020).
Over roughly 1,500 compounds, “Inhibition index” has its median near 0.17; the highest 2% begin near 1.3. The entries come from a sample that favours the highest values as a whole.

The molecules below were run on SARS-CoV-2 (assay: Inhibition of cell viability relative to arbidol control (inhibition index > 1 indicates higher activity) measured by fluorescence (OD590nm) in Vero E6 cells infected with SARS-CoV-2 (strain BavPat1) at MOI 0.002 after 72hrs).
Format: functional, Chlorocebus sabaeus, Vero C1008

Going from CCc1ccc(C(=O)C(C)CN2CCCCC2)cc1.Cl (stereo not given) to Cc1ccc(C(=O)C(C)CN2CCCCC2)cc1.Cl (stereo not given) [TOLPERISONE HYDROCHLORIDE], the Inhibition index falls from 1.254 to 1.172.

Compared with CCCCOc1ccc(C(=O)CCN2CCCCC2)cc1.Cl [DYCLONINE HYDROCHLORIDE], CC(C)NCC(O)COc1ccc(CCOCC2CC2)cc1.Cl (stereo not given) [BETAXOLOL HYDROCHLORIDE] is lower in Inhibition index: 1.119 for the first, 0.6286 for the second.

Compared with C[C@]12CC[C@@H]3c4ccc(O)cc4CC[C@H]3[C@@H]1CCC2=O [ESTRONE], C[C@]12CC[C@@H]3c4ccc(O)cc4CC[C@H]3[C@@H]1CC[C@@H]2O [ESTRADIOL] is lower in Inhibition index: 0.9303 for the first, 0.3797 for the second.

Going from C[C@]12CC[C@H]3C(=CCc4cc(O)ccc43)[C@@H]1CCC2=O [EQUILIN] to CS(=O)(=O)O.Cc1ccc2c(c1)c1c3n2CCNC3CCC1 (stereo not given), the Inhibition index falls from 1.282 to 0.5995.

Going from CC(=O)[N-]S(=O)(=O)c1ccc(N)cc1.O.[Na+] [SULFACETAMIDE SODIUM] to CC[N+](C)(C)Cc1ccccc1Br.Cc1ccc(S(=O)(=O)[O-])cc1 [BRETYLIUM TOSYLATE], the Inhibition index rises from 0.002362 to 0.2627.

First: Cc1cc(O)c(C(=O)N[C@@H](C(=O)N[C@@H]2C(=O)N3C(C(=O)O)=C(CSc4nnnn4C)CS[C@H]23)c2ccc(O)cc2)cn1 [CEFPIRAMIDE]
Second: CC1=C(C(=O)O)N2C(=O)[C@@H](NC(=O)[C@H](N)c3ccc(O)cc3)[C@H]2SC1 [CEFADROXIL]
The Inhibition index of the first is higher: 0.7171 for the first, 0.02715 for the second.

Compared with CN(C)CCCN1c2ccccc2[S+]([O-])c2ccc(Cl)cc21 (stereo not given) [CHLOROPROMAZINE SULFOXIDE], CN1CCN(CCCN2c3ccccc3Sc3ccc(C(F)(F)F)cc32)CC1.Cl.Cl [TRIFLUOPERAZINE HYDROCHLORIDE] is lower in Inhibition index: 0.938 for the first, -0.1697 for the second.

Compared with CN1C[C@H](CNC(=O)OCc2ccccc2)C[C@@H]2c3cccc4c3c(cn4C)C[C@H]21 [METERGOLINE], CC(Cc1ccccc1)NCCC(c1ccccc1)c1ccccc1.CC(O)C(=O)O (stereo not given) is higher in Inhibition index: -0.1165 for the first, -0.1094 for the second.

Compared with CCOc1ccc2ccccc2c1C(=O)N[C@@H]1C(=O)N2[C@@H]1SC(C)(C)[C@@H]2C(=O)[O-].O.[Na+] [NAFCILLIN SODIUM], CC1(C)S[C@@H]2[C@H](NC(=O)[C@@H](c3ccccc3)S(=O)(=O)O)C(=O)N2[C@H]1C(=O)O.[Na+].[Na+] is higher in Inhibition index: 0.3633 for the first, 0.4594 for the second.

First: Brc1c(NC2=NCCN2)ccc2nccnc12.O=C(O)C(O)C(O)C(=O)O
Second: CN1CCC(=C2c3ccccc3CCc3cccnc32)CC1.O=C(O)/C=C\C(=O)O.O=C(O)/C=C\C(=O)O [AZATADINE MALEATE]
The Inhibition index of the first is lower: 0.355 for the first, 0.8296 for the second.

Going from CN(C)[C@@H]1C(O)=C(C(N)=O)C(=O)[C@@]2(O)C(O)=C3C(=O)c4c(O)cccc4[C@@](C)(O)[C@H]3C[C@@H]12.Cl [TETRACYCLINE HYDROCHLORIDE] to CN(C)[C@@H]1C(O)=C(C(N)=O)C(=O)[C@@]2(O)C(O)=C3C(=O)c4c(O)ccc(Cl)c4[C@@](C)(O)[C@H]3C[C@@H]12.Cl [CHLORTETRACYCLINE HYDROCHLORIDE], the Inhibition index rises from -0.0001993 to 0.03495.

Going from CCC(=O)O[C@]1(C(=O)SCF)[C@H](C)C[C@H]2[C@@H]3C[C@H](F)C4=CC(=O)C=C[C@]4(C)[C@@]3(F)[C@@H](O)C[C@@]21C [FLUTICASONE PROPIONATE] to CC(=O)O[C@]1(C(C)=O)CC[C@H]2[C@@H]3C=C(Cl)C4=CC(=O)C5CC5[C@]4(C)[C@H]3CC[C@@]21C (stereo not given in full), the Inhibition index falls from 0.5757 to 0.4824.

Going from CC(C)NCC(O)c1cc(O)cc(O)c1.CC(C)NCC(O)c1cc(O)cc(O)c1.O=S(=O)(O)O (stereo not given) [METAPROTERENOL SULFATE] to CC(C)(C)NCC(O)c1ccc(O)c(CO)c1 (stereo not given) [ALBUTEROL], the Inhibition index rises from 0.06285 to 0.0995.

First: COCC1=C(C(=O)OC(C)OC(=O)OC(C)C)N2C(=O)[C@@H](NC(=O)/C(=N\OC)c3csc(N)n3)[C@H]2SC1 (stereo not given in full) [CEFPODOXIME PROXETIL]
Second: CO[C@@H]1[C@@H](O[C@@H]2O[C@H](C)[C@@H](O[C@H]3C[C@@](C)(O)[C@@H](OC(=O)CC(C)C)[C@H](C)O3)[C@H](N(C)C)[C@H]2O)[C@@H](CC=O)C[C@@H](C)[C@@H](O)/C=C/C=C/C[C@@H](C)OC(=O)C[C@H]1OC(C)=O [JOSAMYCIN]
The Inhibition index of the first is higher: 0.5603 for the first, 0.1589 for the second.

First: C[C@]12C/C(=C\O)C(=O)C[C@@H]1CC[C@@H]1[C@@H]2CC[C@@]2(C)[C@H]1CC[C@]2(C)O
Second: C[C@]12COC(=O)C[C@@H]1CC[C@@H]1[C@@H]2CC[C@@]2(C)[C@H]1CC[C@]2(C)O [OXANDROLONE]
The Inhibition index of the first is higher: 1.738 for the first, 0.1105 for the second.

Going from C[C@]12Cc3c[nH]nc3C[C@@H]1CC[C@@H]1[C@@H]2CC[C@@]2(C)[C@H]1CC[C@]2(C)O [STANOZOLOL] to C=C1/C(=C\C=C2/CCC[C@]3(C)[C@@H]([C@H](C)CCCC(C)C)CC[C@@H]23)C[C@@H](O)C[C@@H]1O [ALFACALCIDOL], the Inhibition index falls from 0.4173 to -0.1396.

Going from Cl.OC(c1cc(C(F)(F)F)nc2c(C(F)(F)F)cccc12)C1CCCCN1 (stereo not given) [MEFLOQUINE HYDROCHLORIDE] to O=C1Nc2ccc(Cl)cc2[C@@](C#CC2CC2)(C(F)(F)F)O1 [EFAVIRENZ], the Inhibition index rises from -0.1263 to -0.107.

Compared with COc1ccc(-c2noc(CC(=O)O)c2-c2ccc(OC)cc2)cc1 [MOFEZOLAC], COC(c1ccccc1)(c1ccccc1)C(Oc1nc(C)cc(C)n1)C(=O)O (stereo not given) is higher in Inhibition index: 0.1442 for the first, 1.459 for the second.

Going from Nc1cccc2c1C(=O)N(C1CCC(=O)NC1=O)C2=O (stereo not given) [POMALIDOMIDE] to CC[C@]12CCCN3CCc4c(n(c5ccccc45)[C@@](O)(C(=O)OC)C1)[C@@H]32 [VINCAMINE], the Inhibition index rises from -0.01474 to 0.1041.

Compared with CCOCCn1c(N2CCCN(C)CC2)nc2ccccc21.O=C(O)/C=C/C(=O)O.O=C(O)/C=C/C(=O)O [EMEDASTINE DIFUMARATE], CN(C)CCOC(=O)C(c1ccccc1)C1(O)CCCC1.Cl (stereo not given) [CYCLOPENTOLATE HYDROCHLORIDE] is higher in Inhibition index: 0.1648 for the first, 1.136 for the second.

Compared with N=C(N)c1ccc(OCCCCCOc2ccc(C(=N)N)cc2)cc1.O=S(=O)(O)CCO.O=S(=O)(O)CCO [PENTAMIDINE ISETHIONATE], COc1ccc(C[C@@H]2c3cc(OC)c(OC)cc3CC[N@+]2(C)CCC(=O)OCCCCCOC(=O)CC[N@@+]2(C)CCc3cc(OC)c(OC)cc3[C@H]2Cc2ccc(OC)c(OC)c2)cc1OC.O=S(=O)([O-])c1ccccc1.O=S(=O)([O-])c1ccccc1 [CISATRACURIUM BESYLATE] is higher in Inhibition index: -0.04121 for the first, 1.338 for the second.

Going from Cc1cccc(C)c1NC(=O)CC12CCCN1CCC2.Cl to CC(C)(C)NC[C@H](O)c1ccc(O)c(CO)c1.Cl [LEVALBUTEROL HYDROCHLORIDE], the Inhibition index rises from 0.08672 to 1.311.

First: CCC(=O)O[C@@H]1CC(=O)O[C@H](C)C/C=C/C=C/[C@H](O)[C@H](C)C[C@H](CC=O)[C@H](O[C@@H]2O[C@H](C)[C@@H](O[C@H]3C[C@@](C)(O)[C@@H](OC(=O)CC)[C@H](C)O3)[C@H](N(C)C)[C@H]2O)[C@H]1OC [MIDECAMYCIN]
Second: CO[C@@H]1[C@@H](O[C@@H]2O[C@H](C)[C@@H](O[C@H]3C[C@@](C)(O)[C@@H](O)[C@H](C)O3)[C@H](N(C)C)[C@H]2O)[C@@H](CC=O)C[C@@H](C)[C@@H](O[C@H]2CC[C@H](N(C)C)[C@@H](C)O2)/C=C/C=C/C[C@@H](C)OC(=O)C[C@H]1OC(C)=O
The Inhibition index of the first is lower: 0.09553 for the first, 1.276 for the second.

Compared with C[C@H]1O[C@@H](O[C@H]2[C@@H](O)C[C@H](O[C@H]3[C@@H](O)C[C@H](O[C@H]4CC[C@@]5(C)[C@H](CC[C@@H]6[C@@H]5C[C@@H](O)[C@]5(C)[C@@H](C7=CC(=O)OC7)CC[C@]65O)C4)O[C@@H]3C)O[C@@H]2C)C[C@H](O)[C@@H]1O [DIGOXIN], NC12CC3CC(CC(C3)C1)C2.NC12CC3CC(CC(C3)C1)C2.O=C(O)/C=C\C(=O)O is lower in Inhibition index: 0.2267 for the first, 0.02174 for the second.

First: COc1ccc(CC2c3cc(OC)c(OC)cc3CC[N+]2(C)CCC(=O)OCCCCCOC(=O)CC[N+]2(C)CCc3cc(OC)c(OC)cc3C2Cc2ccc(OC)c(OC)c2)cc1OC.O=S(=O)([O-])c1ccccc1.O=S(=O)([O-])c1ccccc1 (stereo not given) [ATRACURIUM BESYLATE]
Second: CC[N+](C)(CC)CCC[n+]1c(-c2ccccc2)c2cc(N)ccc2c2ccc(N)cc21.[I-].[I-] [PROPIDIUM]
The Inhibition index of the first is higher: 0.8693 for the first, 0.2273 for the second.

Going from CNCC(O)c1ccc(O)c(O)c1.Cl (stereo not given) [RACEPINEPHRINE HYDROCHLORIDE] to O.O=P(O)(O)C(O)(Cc1cccnc1)P(=O)(O)O, the Inhibition index falls from 0.3358 to 0.3004.

First: CC(=O)N[C@@H](CC(=O)O)C(=O)N[C@@H](CCC(=O)O)C(=O)O [ISOSPAGLUMIC ACID]
Second: N[C@@H]1CONC1=O [CYCLOSERINE]
The Inhibition index of the first is lower: 0.8884 for the first, 1.427 for the second.

Work on N[C@H]1CONC1=O [LEVCYCLOSERINE] yielded an Inhibition index of 1.42.
